GAA spleen mod: qHTS Assay for Inhibitors and Activators of Human alpha-Glucosidase From Spleen Homogenate. Lysosomal alpha-glucosidase (Homo sapiens), P10253. human spleen homogenate, 4-MU-alpha-glucoside fluorescence. Potency, µM (series often up to 79.9 µM), hits mostly inhibitors. 240,000 compounds, 0.006% hits
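Enzyme source: human spleen homogenate, 1 ug/well. Buffer 50 mM citric acid/K phosphate pH 5.0, 0.01% Tween-20. 4-MU-alpha-glucoside 1 mM; 37 C x 40 min; NaOH/glycine stop; fluorescence.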
N370S GC mod: qHTS Assay for Inhibitors and Activators of N370S glucocerebrosidase as a Potential Chaperone Treatment of Gaucher Disease | Lysosomal acid glucosylceramidase (Homo sapiens), P04062 | N370S GC spleen homogenate, 4MU-glucoside fluorescence | Potency, µM (titrated, usually from 59.4 µM), usual class: inhibitors | 330,000 compounds, 0.092% hits
GAA glycogen mod: qHTS Assay for Inhibitors and Activators of Human alpha-Glucosidase Cleavage of Glycogen. Lysosomal alpha-glucosidase (Homo sapiens), P10253. recombinant GAA, glycogen substrate, Amplex Red glucose oxidase fluorescence. Potency, µM (highest dose often 76.4 µM), actives largely listed as inhibitors. 300,000 compounds, 0.38% hits. AID 2100, 2009;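 note: the screen sought inhibitors and activators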
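Natural-substrate format: glycogen cleavage by 4 nM human enzyme, glucose read by Amplex Red coupling (Ex 573, Em 610 nm). Normalized to enzyme and no-enzyme controls.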
GAA inhib: qHTS Assay for Inhibitors of Human alpha-Glucosidase as a Potential Chaperone Treatment of Pompe Disease | Lysosomal alpha-glucosidase (Homo sapiens), P10253 | purified human GAA, 4-MU-alpha-glucoside fluorescence | Potency, µM (titrated, usually from 76.9 µM), hits mostly inhibitors | 200,000 compounds, 0.005% hits
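Fluorescence at Ex 365/Em 440 nm from 4-methylumbelliferone reported enzyme activity after 20 min at room temperature. Reactions used 4 nM enzyme and 400 uM substrate at pH 5.0; curves fitted with the Hill equation.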
GLA inh pH 4.5: qHTS Assay for Inhibitors of Human alpha-Galactosidase at pH 4.5. 230,000 tested, under 10 active. purified enzyme, 4-MU-alpha-Gal fluorescence, pH 4.5. Alpha-galactosidase A (Homo sapiens), P06280. activity change, negative = inhibition, % at 105 µM
GLA spleen mod: qHTS Assay for Inhibitors and Activators of Human alpha-Galactosidase From Spleen Homogenate; Alpha-galactosidase A (Homo sapiens), P06280; human spleen homogenate, 4MU-alpha-Gal fluorescence, 40 min; Potency, µM (titrated, usually from 80 µM), hits mostly inhibitors; 240,000 compounds, 0.008% hits
Target sequence (P06280 32-429 limits assumed): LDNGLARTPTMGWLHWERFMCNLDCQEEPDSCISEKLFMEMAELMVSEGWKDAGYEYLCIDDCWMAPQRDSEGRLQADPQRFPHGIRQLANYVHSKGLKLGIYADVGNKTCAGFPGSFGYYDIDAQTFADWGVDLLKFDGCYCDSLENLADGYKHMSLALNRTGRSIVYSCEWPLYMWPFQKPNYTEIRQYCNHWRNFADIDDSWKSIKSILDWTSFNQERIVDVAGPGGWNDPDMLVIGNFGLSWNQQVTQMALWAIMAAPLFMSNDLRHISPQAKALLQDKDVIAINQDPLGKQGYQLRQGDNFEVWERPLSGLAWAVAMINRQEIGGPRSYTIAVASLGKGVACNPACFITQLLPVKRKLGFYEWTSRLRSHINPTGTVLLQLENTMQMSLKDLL
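Human spleen homogenate (1 ug) as enzyme source, 4-methylumbelliferyl-alpha-D-galactopyranoside 1 mM final, citrate/phosphate pH 5.0 with 0.01% Tween-20. Compounds 40 min at 37C, NaOH/glycine stop; fluorescence Ex 365/Em 440, Hill-fit AC50.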
Hits are given with their value; i = inactive; ? = inconclusive; nt = no result shown; [ ] = another dose, or the depositor's remark. Rows were chosen to be rich in hits. Some 0.43% of all compounds tested hit in one or more screens of this group. Calls come from the whole dose curve; as a rule, active = well fitted curve in the direction sought with a large enough effect; inconclusive = small, poorly fitted or top-dose-only effect, or another doubt; inactive = no such curve, though single readings can be large; an effect the other way counts as inactive or inconclusive.

SMILES	GAA spleen mod	N370S GC mod	GAA glycogen mod	GAA inhib	GLA inh pH 4.5	GLA spleen mod
CN(C)c1ccc(N/C=C/C(=O)C(C)(C)C)cc1	i	i	?	i	i	i
Cc1cc2c(c(=O)o1)[C@@H](O)[C@H]1O[C@@H]1C2=O	i[17.4 µM]	i[12.8 µM]	nt	nt	nt	i[17.5 µM]
CC(=O)N1CCN(c2ccc(NCc3ccccc3)cc2)CC1	i	i	14µM	i	i	i
CCOC(=O)CNS(=O)(=O)c1ccc(F)cc1Br	i	i	nt	nt	nt	i
CC1(C)Cc2c(c(-c3ccccc3)nc3[nH][nH]c(=O)c23)CO1	i	i	5µM	i	i	i
Fc1ccc(Nc2c(-c3c[nH]c4ccccc34)nc3ccccn23)cc1	nt	nt	14.1µM	nt	nt	nt
CCOc1cc(CNc2ccc(N3CCOCC3)cc2)cc(Br)c1OCC	i	i	i	i	i	i
Cc1cc(O)c(C(C)C)cc1NS(=O)(=O)c1ccccc1	i	i	9.9µM	i	i	i
Cc1ccc(CNc2ccc3c(c2)OCO3)cc1	i	i	i	i	i	i
O=C(Cc1ccccc1)NNc1ccc2ccccc2c1	i	i	25.1µM	i	i	i
Brc1ccc2nc(-c3cccs3)c(NCC3CCCO3)n2c1 (centres undefined)	i	?	6.3µM	i	i	i
COc1ccc(C2c3sc(=O)[nH]c3SCC2C(N)=O)cc1 (centres undefined)	i	i	?	nt	i	i
COc1ccc2nc(C)cc(SCC(=O)N/N=C/c3cccc4ccccc34)c2c1	i	i	i	?	i	i
Cc1ccc(-c2nc3cnccn3c2Nc2ccc3c(c2)OCO3)o1	i	i	7.9µM	?	?	i
Cc1[nH]c2ccccc2c1/C=N/Nc1nc2ccccc2[nH]1	i	i	?	nt	i	i
CCN(CCN(C)C)C(=O)C1CCN(S(=O)(=O)c2c(C)noc2/C=C/c2ccccc2F)CC1	nt	7.08µM	i	nt	nt	nt
NC(=O)N/N=C/c1coc2ccc(O)cc2c1=O	i	i	16µM	i	i	i
CCCCCn1c(CN2CCN(c3cccc(Cl)c3)CC2)nc2c1c(=O)n(C)c(=O)n2C	i	i	i	?	i	i
O=C(c1ccccc1)c1ccc(OCCOCCN2CCN(Cc3ccccc3)CC2)cc1	i	14.1µM	i	i	i	i
CCN(CC)c1ccc(/C=N/Nc2nc(C)cc(C)n2)cc1	i	i	11.2µM	nt	i	i
COc1cc(C2c3sc(=O)[nH]c3SC3C(=O)N(c4ccc(C)cc4)C(=O)C32)ccc1O (centres undefined)	i	i	11µM	i	i	i
CCOC(=O)C1CCN(S(=O)(=O)c2ccc3c(c2)CC(=O)N3)CC1	nt	i	14µM	nt	nt	nt
O=S(=O)(Nc1cccc2cccnc12)c1ccccc1O	i	i	nt	nt	nt	i
CCCCCCCCC/C=C/CC1CC(=O)OC1=O (centres undefined)	i	i	nt	nt	nt	i
O=C1C2=C(S[C@@H]3O[C@H](CO)[C@@H](O)[C@H](O)[C@H]3O2)C(=O)c2ccccc21	i	i	nt	nt	i	i
SMILES	GAA spleen mod	N370S GC mod	GAA glycogen mod	GAA inhib	GLA inh pH 4.5	GLA spleen mod
COc1cccc([C@@H]2Oc3ccc(Br)cc3C[C@H]2OC(=O)Nc2cc(OC)c(OC)c(OC)c2)c1	i	i	nt	nt	i	i
COc1ccc(C(c2c(NC(C)=O)sc3c2CCCC3)N2CCN(CCO)CC2)cc1OC (centres undefined)	i	14.1µM	i	i	i	i
Cc1cc(C)cc(N(CC(=O)NC2CCCCCC2)S(=O)(=O)c2c(C)[nH]c(=O)[nH]c2=O)c1	i	0.71µM	i	nt	i	i
O=C(CN1C(=O)c2ccccc2S1(=O)=O)c1ccc(F)c(F)c1	nt	i	nt	nt	nt	nt
O=C(O)COc1ccc(/C=N/n2c(COc3ccccc3)nc3ccccc3c2=O)cc1	i	i	i	i	i	i
CC(C)(C)C(=O)Nc1sc(-c2ccccc2)cc1C(=O)O	i	i	i	nt	i	i
Cc1ccc(S(=O)(=O)N2CCN(CC(=O)N/N=C\c3ccc(O)c(O)c3)CC2)cc1	?	i	6.31µM	nt	i	i
NC(N)=N/N=C/c1ccc(OCc2ccccc2)c(OCc2ccccc2)c1	nt	11µM	i	nt	nt	nt
CN(C(=O)CSc1nc2ccc(NC(=O)CCc3ccccc3)cc2s1)c1ccccc1	nt	nt	i	nt	nt	nt
COc1cccc(-c2nc(NCc3ccccc3OC)c3ccccc3n2)c1	i	14µM	nt	nt	nt	i
CC(=O)c1ccc2c(c1)Nc1ccccc1S2	i	i	31µM	i	i	i
O=c1c(=Nc2ccccc2O)c(=O)c2ccccc12	i	i	8.9µM	i	i	i
CCOC(=O)Nc1ccc2c(c1)N(C(=O)CN(CC)CC)c1ccccc1CC2	nt	i	8.9µM	nt	nt	nt
COc1ccc(CNc2ncnc3ccc(-c4c(C)noc4C)cc23)cc1	i	i	nt	nt	nt	i
COc1ccc(-c2nnc3n2N=C(c2cc(OC)ccc2OC)CS3)cc1	i	i	nt	nt	nt	i
CC1=C(C(=O)N2CCN(c3cccc(C)c3C)CC2)C2(CCCCC2)OC1=O	nt	nt	i	nt	nt	nt
CC[C@H](C)[C@H](NC(=O)[C@H](Cc1ccc(O)cc1)NC(=O)[C@H](Cc1cnc[nH]1)NC(=O)[C@H](CCCNC(=N)N)NC(=O)[C@H](CC(C)C)NC(=O)[C@H](C)NC(=O)[C@H](CO)NC(=O)[C@H](Cc1ccc(O)cc1)NC(=O)[C@H](Cc1ccc(O)cc1)NC(=O)[C@H](CCCNC(=N)N)NC(=O)[C@H](C)NC(=O)[C@H](CCSC)NC(=O)[C@H](CC(=O)O)NC(=O)[C@H](CCC(=O)O)NC(=O)[C@H](C)NC(=O)[C@@H]1CCCN1)C(=O)N[C@@H](CC(N)=O)C(=O)N[C@@H](CC(C)C)C(=O)N[C@H](C(=O)N[C@H](C(=O)N[C@@H](CCCNC(=N)N)C(=O)N[C@@H](CCC(N)=O)C(=O)N[C@@H](CCCNC(=N)N)C(=O)N[C@@H](Cc1ccc(O)cc1)C(N)=O)[C@@H](C)O)[C@@H](C)CC	i	i	nt	nt	nt	i
CCOC(=O)CNc1c(-c2ccc(OC)cc2)nc2ccc(Cl)cn12	i	?	?	i	i	i
CC(C)c1nc2n(n1)C1(CCCCC1)[C@@H]1CCCC[C@@H]1N2	nt	nt	i	nt	nt	nt
Cc1ccc(-c2cn3c(n2)sc2cc(C(=O)NCCC4=CCCCC4)ccc23)c(C)c1	nt	nt	i	nt	nt	nt
COc1cc(CNc2ccc3[nH]c(=O)[nH]c3c2)cc(Cl)c1OCc1ccccc1F	nt	nt	i	nt	nt	nt
COc1ccc(NC(=S)N2CCCC(c3nc4ccc(C)cc4[nH]3)C2)c(OC)c1 (centres undefined)	i	i	16µM	i	i	i
COc1ccc(CSc2nc3ccncc3n2Cc2nc(-c3ccc(OC)c(OC)c3)oc2C)cc1	nt	nt	i	nt	nt	nt
CCOc1ccc(NC(=O)N(CCN2CCOCC2)Cc2ccc3c(c2)CCCN3CC)cc1	i	i	8.91µM	i	i	i
Cc1ccn2c(Nc3ccc4c(c3)OCO4)c(-c3ccc(C)o3)nc2c1	nt	nt	4µM	nt	nt	nt

Screening data (PubChem)
